Shown are actives, neighbours in structure and some others; about 1.7% of the full set was active somewhere.
MLLE-PAM2 inh: blocks PAM2 peptide binding to the PABP1 MLLE domain | inhibition, % at 20 µM | 360,000 tested, 0.36% active | GST-MLLE / FITC-PAM2 fluorescence polarization | P11940 | AID 588489; in the data active means inhibition above about 35%, passing the limit was not always enough;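 further: plate controls were DMSO wells with GST-MLLE for no effect and wells lacking GST-MLLE protein for full effect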
EBV gp42 block: blocks Epstein-Barr virus glycoprotein 42 binding; Q1HVG2; Fluorescence polarization binding assay, mP read-out; inhibition, % (tested at 21.74 µM); 220,000 tested, 0.42% active; AID 1085; in the data active means inhibition above about 50%
Target sequence (Q1HVG2 whole entry, looked up): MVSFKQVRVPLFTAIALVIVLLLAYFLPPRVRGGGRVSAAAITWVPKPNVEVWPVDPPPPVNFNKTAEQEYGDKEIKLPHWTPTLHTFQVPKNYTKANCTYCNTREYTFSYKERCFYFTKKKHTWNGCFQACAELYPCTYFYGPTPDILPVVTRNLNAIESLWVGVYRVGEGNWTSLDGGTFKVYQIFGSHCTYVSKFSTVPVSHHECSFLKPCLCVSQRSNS
eIF4E 4G PPI: inhibitors of eIF4E and eIF4G interaction in translation initiation | TR-FRET eIF4E-eIF4GI(517-606) binding, 2 h | inhibition, % at 21.7 µM | P63073+Q04637 | AID 782 | 220,000 tested, 0.37% active;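 active means inhibition above about 30%, limit read from the data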;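 further: 0% = full FRET control wells and 100% = background wells lacking eIF4GI fragment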
PABP FP inh: PABP-poly(A) binding inhibition. P11940. AID 2014. 290,000 tested, 1% active. calls only at 35 µM. PABP-poly(A) RNA binding, fluorescence polarization;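 further: calls also rest on retests at 20 µM and on dose response follow-up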
eIF4H inh: inhibitors of RNA binding by human eIF4H | Q15056 | eIF4H fluorescence polarization binding assay | inhibition, % at 35 µM | 290,000 tested, 0.94% active | AID 2012;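 further: calls also rest on retests at 20 µM and on dose response follow-up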
* = called active by the depositor. Unless noted, how the calls were made is not given here.

What do the screens show for `Clc1nssc1=Nc1ccc(Br)cc1`?
MLLE-PAM2 inh: 9; EBV gp42 block: -37; eIF4E 4G PPI: 51*; PABP FP inh: inactive; eIF4H inh: 3

What do the screens show for `Cc1ccc(CN2C(=O)N/C(=C/c3ccc4c(c3)n(C)c(=O)n4C)C2=O)cc1`?
EBV gp42 block: -12; eIF4E 4G PPI: 0; PABP FP inh: inactive; eIF4H inh: -12

What do the screens show for `COC(=O)n1c(=S)oc2cc(Cl)ccc21`?
EBV gp42 block: 7; eIF4E 4G PPI: 61*; PABP FP inh: inactive; eIF4H inh: -9

How did O=C(CN1CCN(c2cccc(Cl)c2)CC1)c1ccc(O)cc1O do in these assays?
MLLE-PAM2 inh: 2; PABP FP inh: inactive; eIF4H inh: -8

How did On1c2c(c3c4nonc4ccc31)CCCC2 do in these assays?
EBV gp42 block: 2; eIF4E 4G PPI: 6; PABP FP inh: active; eIF4H inh: 77*

How did CCC(=O)N1CCC1(C)C(=O)Nc1ccc2c(c1)CCN2C(C)=O (configuration not stated) do in these assays?
MLLE-PAM2 inh: -7

How did Cc1ccc(Cn2nc(C)c(NC(=O)CSc3nc4c(c(C(F)(F)F)n3)CCc3ccccc3-4)c2C)cc1 do in these assays?
MLLE-PAM2 inh: 9; EBV gp42 block: 0; eIF4E 4G PPI: 30*; PABP FP inh: inactive; eIF4H inh: -2

What do the screens show for `CC(=O)NC(C)(c1ccccc1)c1nc(-c2cccc(F)c2)cs1` (configuration not stated)?
MLLE-PAM2 inh: -4

Results for COc1cccc2sc(Nc3nnc(-c4ccc(F)cc4)o3)nc12 ?
MLLE-PAM2 inh: -2; EBV gp42 block: -2; eIF4E 4G PPI: -1; PABP FP inh: inactive; eIF4H inh: 17

What do the screens show for `O=c1cc(-c2ccccc2Cl)oc2cccc(O)c12`?
MLLE-PAM2 inh: 7; EBV gp42 block: 8; eIF4E 4G PPI: -6; PABP FP inh: inactive; eIF4H inh: -6

What do the screens show for `O=C(CC[C@H]1O[C@@H](n2ccc(=O)[nH]c2=O)[C@H](O)[C@@H]1O)N[C@H](Cc1ccccc1)C(=O)NCC1CCCCC1`?
MLLE-PAM2 inh: -3

Results for COc1cc2c(cc1OC)C(c1ccccc1)NC(C)(C)C2 (configuration not stated) ?
MLLE-PAM2 inh: 1; PABP FP inh: inactive; eIF4H inh: -3

Results for O=C(c1ccc(N2CCCS2(=O)=O)cc1)N1CCN(c2ccccc2)CC1 ?
MLLE-PAM2 inh: -3; PABP FP inh: inactive; eIF4H inh: 5

What do the screens show for `CCCCC(CC)Cn1c(N)c(C#N)c2nc3ccccc3nc21` (configuration not stated)?
MLLE-PAM2 inh: -14; EBV gp42 block: -14; eIF4E 4G PPI: -12; PABP FP inh: active; eIF4H inh: 68*

How did Cc1cccc(NCCC#N)c1 do in these assays?
MLLE-PAM2 inh: -7; EBV gp42 block: -5; eIF4E 4G PPI: 4; PABP FP inh: active; eIF4H inh: 79

How did CCc1ccc(N2CC(C(=O)OCC(=O)c3c(N)n(CC(C)C)c(=O)n(C)c3=O)CC2=O)cc1 (configuration not stated) do in these assays?
MLLE-PAM2 inh: -6

Results for COc1ccc(C(=O)COC(=O)c2cccnc2Cl)c(OC)c1 ?
MLLE-PAM2 inh: -15; EBV gp42 block: 6; eIF4E 4G PPI: 17; PABP FP inh: inactive; eIF4H inh: 59*

Results for CC(Oc1ccc(Cl)cc1Cl)C(=O)Nc1cccc(O)c1 (configuration not stated) ?
MLLE-PAM2 inh: 4; EBV gp42 block: -13; eIF4E 4G PPI: 3; PABP FP inh: inactive; eIF4H inh: -9

How did N#Cc1ccc(Cl)cc1NC(=O)CSc1nc2nc(-c3cccs3)cc(C(F)(F)F)c2c(=O)[nH]1 do in these assays?
EBV gp42 block: -10; eIF4E 4G PPI: 31*; PABP FP inh: inactive; eIF4H inh: 16

Bioassay records (PubChem BioAssay)
